This is part of a sample that, as a whole, favours compounds with a hit. Of some 79,000 tested, about 15% had one in any assay. Rule as the data show it: active = growth inhibition above about 70%; inactive = the rest. Where a SMILES comes first, the peptide text is derived from it. The star is where a group is joined. Trt = c1ccc(C(c2ccccc2)(c2ccccc2)*)cc1; Cbz = O=C(OCc1ccccc1)*; Bz = O=C(c1ccccc1)*
What was measured:
[1] = NCI Yeast Anticancer Drug Screen. Data for the rad50 strain (AID 155);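 also: 0% = growth of vehicle-only cultures of the same strain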; conditions: S. cerevisiae rad50 strain growth inhibition; at 50.0 µM; hits give high values
Procedure, shortened: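 DNA repair mutant yeast, compound exposure, growth read-out; inhibition is taken relative to vehicle.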

[2] = NCI Yeast Anticancer Drug Screen. Data for the mec2-1 strain (AID 157); conditions: S. cerevisiae mec2-1 strain, at 50.0 µM, hits give high values
Procedure, shortened: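 Growth inhibition is read against vehicle-treated controls after compound exposure of the mec2-1 yeast strain, which is defective in DNA damage repair or cell cycle control.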

[3] = NCI Yeast Anticancer Drug Screen. Data for the sgs1 mgt1 strain (AID 161);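 also: 0% = growth of cultures given vehicle only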; conditions: S. cerevisiae sgs1 mgt1 strain, at 50.0 µM, hits give high values
Procedure, shortened: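 Growth of a repair-deficient yeast mutant was monitored after compound treatment and expressed as inhibition relative to vehicle-treated cultures.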

[4] = NCI Yeast Anticancer Drug Screen. Data for the cln2 rad14 strain (AID 165);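 also: 0% = growth equal to vehicle treated cultures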; conditions: S. cerevisiae cln2 rad14 strain, at 50.0 µM, hits give high values
Procedure, shortened: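 Growth inhibition, relative to vehicle-treated controls, is the read-out. The test organism is a yeast strain with defined genetic alterations, cln2 rad14.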

[5] = NCI Yeast Anticancer Drug Screen. Data for the bub3 strain (AID 167); conditions: S. cerevisiae bub3 mutant strain, at 50.0 µM, hits give high values
Procedure, shortened: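 In this screen, a yeast mutant lacking normal mitotic checkpoint function is challenged with compound. Relative growth versus vehicle gives the inhibition value.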

[6] = NCI Yeast Anticancer Drug Screen. Data for the mlh1 rad18 strain (AID 175); conditions: S. cerevisiae mlh1 rad18 strain growth inhibition; at 50.0 µM; hits give high values
Procedure, shortened: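 Cells of a genetically altered yeast strain, deficient in DNA damage repair, were treated with compound. Their growth was then compared with that of vehicle-treated cultures to give inhibition.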

Measured: growth inhibition

COc1ccc(CCCNC(=O)c2cc(OC)c(OC)cc2CCO)cc1OC
inactive: [1] 18.9% | [2] 15.1% | [3] -45.5% | [4] -9.6% | [5] -31.2% | [6] -11.8%

CCN(CC)CCN1C(=O)c2c(c(-c3ccccc3)c3ccccc3c2-c2ccccc2)C1=O
inactive: [1] 21.6% | [2] 35.2% | [3] 21.6% | [4] 13.2% | [5] 27.4% | [6] 28%

O=C1NC(CO)C(=O)NC1CO (stereo unspecified)
inactive: [1] 3.7% | [2] -4.4% | [3] -12.2% | [4] -2.75% | [5] 0.25% | [6] -4.8%

C[C@H]1S[C@@H](c2ccc(Cl)cc2Cl)N(NC(=O)c2ccncc2)C1=O
inactive: [1] 57.9% | [2] 45% | [3] 40% | [4] 46.9% | [5] 52.1% | [6] 39.3%

ON=C1CCCCC1
inactive: [1] 37.9% | [2] 7.45% | [3] -1.45% | [4] -27.9% | [5] -3.15% | [6] 25.1%

O=C(O)COc1ccc(C2CCCCC2)cc1
inactive: [1] 5.1% | [2] 3.3% | [3] -7.65% | [4] 21.8% | [5] -4.9% | [6] -1.95%

CCOC(=O)c1c(N)sc2c1C(C(=O)OCC)CC2 (stereo unspecified)
inactive: [1] -8.95% | [2] 7.1% | [3] -8.05% | [4] -0.8% | [5] 14.8% | [6] 19.9%

Cc1cnc(SC(C)(C)C)c(C)c1
inactive: [1] -0.2% | [2] -20.2% | [3] -8.55% | [4] -68.6% | [5] 12.9% | [6] -10.5%

N#CSCC(Cl)=CCl (mixture of isomers)
inactive: [1] 2.95% | [2] 0.95% | [3] -4.4% | [4] 12.5% | [5] 0.5% | [6] -19.6%

CNC(=O)c1ccccc1CC1(O)CCCC1
inactive: [1] -9.85% | [2] -15.5% | [3] -0.5% | [4] 8.5% | [5] -9.75% | [6] -25.1%

O=C(Cl)/C=C/c1ccccc1
inactive: [1] 37.1% | [2] 15.5% | [3] 27.9% | [4] -29.1% | [5] 23.9% | [6] 34.9%

COC(=O)C(CSC(=O)c1ccccc1)NC(=O)CNC(=O)CNC(=O)C(CCCCNC(=O)OCc1ccccc1)NC(=O)CNC(=O)C(CSC(c1ccccc1)(c1ccccc1)c1ccccc1)NC(=O)OCc1ccccc1 (stereo unspecified) (Cbz-C(Trt)GK(Cbz)GGC(Bz)-OMe; configuration not given here)
inactive: [1] -4.85% | [2] 22.9% | [3] 25.8% | [4] -6% | [5] -53.1% | [6] 32.1%

NC(Cc1ccc(O)cc1)C(=O)OCc1ccccc1 (stereo unspecified)
inactive: [1] -6.45% | [2] 0.5% | [3] 15.1% | [4] -11.2% | [5] 34.2% | [6] -3.75%

COc1ccc2c(c1)OC(=O)C(S(=O)(=O)c1ccccc1)C2 (stereo unspecified)
inactive: [1] 6.25% | [2] 14.6% | [3] 6.65% | [4] -3.55% | [5] 1.2% | [6] 7.55%

O=C(O)C(O)C(O)C(O)C(O)C(=O)O.[Cu+2] (stereo unspecified)
inactive: [1] 1.2% | [2] -6.15% | [3] 2.25% | [4] 0% | [5] -4.4% | [6] 15.2%

CC1NC(=O)OC1C(C)(C)C (stereo unspecified)
inactive: [1] 6.95% | [2] -2.8% | [3] -0.75% | [4] -19.1% | [5] -5.4% | [6] -4.55%

CC(=O)OCC1(C)NC(=O)c2ccccc2O1 (stereo unspecified)
inactive: [1] 8.2% | [2] 20.2% | [3] 6.9% | [4] 8.15% | [5] 9.7% | [6] 22.4%

CCC(c1ccc(O)cc1)c1cc2c(cc1OCC(=O)OC)OCO2 (stereo unspecified)
inactive: [1] -5.1% | [2] -9.3% | [3] -4.65% | [4] -6.75% | [5] 0.65% | [6] 10.2%

O=C(Cn1c2c(c3ccccc31)CCCC2)N1CCCCC1
inactive: [1] -40.5% | [2] -74% | [3] -31.2% | [4] -22.2% | [5] -8.6% | [6] -26.2%

CC(=O)C(C(C)=O)C(C(C)=O)C(C)=O.[Cu]
inactive: [1] -26.8% | [2] -11.3% | [3] -21.1% | [4] -10.4% | [5] -18.4% | [6] -22.1%

NC(=O)CCn1ccc2ccccc21
inactive: [1] 0.5% | [2] -5.8% | [3] 0% | [4] -1.25% | [5] 5% | [6] -0.85%

Source: PubChem BioAssay (NCI)
